Reference: PubChem BioAssay (NCATS)
Records with an inconclusive call do not appear. Where a call stands in place of a potency, no number is given. The source made the active and inactive calls. Calls come from the whole dose curve; as a rule, active = well fitted cell-killing curve with a large enough effect; inconclusive = small, poorly fitted or top-dose-only effect; inactive = flat fitted curve, though single readings scatter. Bridge positions count the residues as written; N and C are the ends. Square brackets hold non-standard residues; d marks the D form. Side chains are listed from the residue outwards. Peptide text beside a SMILES is read from it. * marks the point of attachment. Phg(4-OMe) = COc1ccc([C@H](N)C(=O)O)cc1; d(aIle) = CC[C@H](C)[C@@H](N)C(=O)O; d(aThr) = C[C@@H](O)[C@@H](N)C(=O)O; NMeF = CN[C@@H](Cc1ccccc1)C(=O)O; Isobutyryl = CC(C)C(=O)*

Experiment: Viability qHTS for inhibitors of the SERCaMP assay screened against the NCATS CANVASS Library (AID 1347400); note: nearly all actives have a fitted effect of over 70% in size
Conditions: SH-SY5Y SERCaMP cells viability, CellTiter-Glo, 48 h; series mostly up to 92.2 µM
In short: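 SH-SY5Y-GLuc SERCaMP MJH297-derived cells (1000 cells/well) were pre-incubated 4 h at 37C, then exposed to compounds for 48 h. Viability was read as CellTiter-Glo luminescence; bortezomib served as positive control.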
Potency is the fitted concentration of half-maximal effect.

Compound | Potency | activity change, negative = cytotoxicity
Cc1occ2c1C(=O)c1c(cc(O)c(O)c1O)C2=O | inactive | 
CCC(=O)CCCCC[C@@H]1NC(=O)[C@H]2CCCCN2C(=O)[C@H](C(C)C)NC(=O)[C@H](Cc2cn(OC)c3ccccc23)NC1=O | 15.2 µM (active) | 
C/C(=C\[C@H](C)C(=O)CCCC1CC(=O)NC(=O)C1)[C@@H]1OC(=O)/C=C/CC/C=C/[C@H](O)[C@@H](O)[C@@H]1C | 3.81 µM (active) | 
C/C=C(/C)c1c(Cl)c(O)c(C)c2c1Oc1c(Cl)c(O)c(Cl)c(C)c1C(=O)O2 | inactive | 
C=CC(CCCCC)C1C(=O)NC(=O)C1C(=O)C1C(/C=C/C)C=CC2CC(C(=O)O)CC(C)C21 (stereo not drawn) | inactive | 
C=C1CC[C@@H](O[C@H]2C[C@@](O)([C@H](C)NC(=O)c3[nH]c(C)c(Cl)c3Cl)[C@H](O)[C@@H](C)O2)[C@@H]2C=C[C@H](C)C(/C(O)=C3/C(=O)[C@H](C(C)C)N([C@@H]4O[C@H](C)[C@H](OC(N)=O)[C@H](OC(C)=O)[C@@H]4OC)C3=O)[C@@H]12 (stereo partly drawn) | inactive | 
COc1ccc([C@@H]2CC(=O)c3c(cc(O)c(C/C=C(\C)CCC=C(C)C)c3O)O2)cc1 |  | -0.051% [at 18.4 µM] (inactive)
O=c1cc(-c2ccc(O)c(O)c2)oc2cc(O[C@@H]3O[C@H](CO)[C@@H](O)[C@H](O)[C@H]3O)cc(O)c12 | inactive | 
CC[C@H](C)[C@H]1NC(=O)[C@@H](NC(=O)C(C)C)[C@@H](C)OC(=O)[C@H](COC(=O)CNC(C)=O)NC(=O)[C@@H]([C@@H](C)O)NC(=O)[C@H](Cc2ccccc2)N(C)C(=O)[C@H](c2ccc(OC)cc2)NC1=O (Isobutyryl-T[d(aIle)][Phg(4-OMe)][NMeF][d(aThr)]S([Gly-Ac]); ester 1-C) | inactive | 
C[n+]1cc2cc(C(N)=O)[nH]c3c(=N)c(Cl)c(N)c1c23 | 42.8 µM (active) | 
C/C1=C/[C@@H](C)[C@H](O)[C@@H](O)/C=C/CC/C=C/C(=O)O[C@@H]1[C@H](C)C(=O)CCCC1CC(=O)NC(=O)C1 | inactive | 
CC(=O)Oc1cc2c(c(OC(C)=O)c1C1CCc3cc(Cl)c(Cl)n31)C(=O)n1c-2cc(Cl)c1Cl (stereo not drawn) | 42.8 µM (active) | 
COc1ccc2[nH]c3c(c2c1)CCN1C[C@H]2C[C@@H](OC(=O)c4cc(OC)c(OC)c(OC)c4)[C@H](OC)[C@@H](OC)[C@H]2C[C@H]31 | inactive | 
O[C@H]1c2ccccc2-c2c3c(cc4c2[C@@H]1NCC4)OCO3 | 38.1 µM (active) | 
CC(C)=CC[C@H]1C[C@@]2(CC=C(C)C)C(=O)[C@](CC=C(C)C)(C(=O)C(C(=O)c3ccccc3)=C2O)C1(C)C | inactive | 
C=C[C@](Cl)(CBr)CCC=C(C)C | inactive | 
C=C1CC[C@@H](Br)C(C)(C)[C@]12CC=C(C)C(=O)C2 | inactive | 
COc1cc2c(cc1OC)[C@@H](c1ccc3c(c1)OCO3)C(C)C(C)C2=O (stereo partly drawn) | inactive | 
C/C(=C\[C@H](C)C(=O)/C=C/CC1CC(=O)NC(=O)C1)[C@@H]1OC(=O)/C=C/CC/C=C/C[C@@H](O)[C@@H]1C | 17 µM (active) | 
CC(C)[C@]12CC[C@@]3(C)[C@H](C)CC[C@H](O)[C@@]3(CC1)c1cc3c(cc12)[nH]c1ccccc13 | inactive | 
C/C=C1/CN2C3CC1C1C=CC(=O)N4c5ccccc5[C@@]3(C[C@@H]2C2=C[C@H]3C5CC6N(CC[C@@]67c6ccccc6N(C2=O)[C@@H]37)C/C5=C/C)[C@H]14 (stereo partly drawn) | 19.1 µM (active) | 
CC(C)=CCC[C@]12c3cc4c(cc3CC[C@@]1(C)[C@H](C)CC[C@@H]2O)[nH]c1ccccc14 | inactive | 
Oc1ccc(C2Oc3cc(O)c4c(c3[C@@H]2c2cc(O)cc(O)c2)[C@H]2C(c3ccc(O)cc3)c3c(O)cc5c(c3[C@H]2C4c2ccc(O)cc2)[C@H](c2cc(O)cc(O)c2)C(c2ccc(O)cc2)O5)cc1 (stereo partly drawn) | inactive | 
C=C(C)CC[C@H](Cc1c(O)cc(O)c2c1O[C@H](c1ccc(O)cc1)CC2=O)C(=C)C | inactive | 
C=CC(CCCCC)C1C(=O)NC(=O)C1C(=O)C1C2C(C)CC(C(=O)O)CC2CC1(O)C(=O)/C=C/C (stereo not drawn) | inactive | 
C[C@]12CCC[C@](C)(C(=O)O)[C@@H]1CC[C@@]1(C)c3cocc3CC[C@H]21 | inactive | 
COc1c(O)cc2c(c1O)C(=O)c1c(coc1C)C2=O | inactive | 
CC(C)C[C@@H]1c2c(O)c(C=O)c(O)c(C=O)c2O[C@]2(C)C=C[C@@H](C(C)C)C[C@H]12 | inactive | 
